Laboratory results: PubChem BioAssay (EPA / NIEHS)
“And” between values parts separate entries of the source, which are not always exact repeats. Equal entries are not always repeated. Records with an inconclusive call do not appear. Some structures have more than one record in an assay (separate samples or runs), and their calls can disagree. The source made the active and inactive calls. How the source made its calls: active means hit-call score of the fitted dose curve at least 0.9, where 1 is the maximum; inconclusive means response in the unintended direction; inactive means score below 0.9.

Columns and labels:
[1] = target: Sodium channel protein type 1 subunit alpha (Rattus norvegicus) (UniProt P04774); assay: NVS_IC_rNaCh_site2: NovaScreen (NVS) Ion Channel Assay for rat Sodium Channel, Site 2 (NaCh) (AID 2283322);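 further: hit means loss of radioligand binding signal relative to DMSO so AC50 marks displacement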
Procedure, shortened: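 Membranes: rat forebrain. Format: competitive radioligand displacement, filter separation, scintillation readout, 1 h exposure. Primary screen in duplicate at 25 uM; actives retested in concentration series.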

[2] = target: rat Peripheral-type Benzodiazepine Receptor (PBR), Tspo (gene 24230) (UniProt P16257); assay: NVS_MP_rPBR: NovaScreen (NVS) Membrane Protein Assay for rat Peripheral-type Benzodiazepine Receptor (PBR) (AID 2283335)
Chain of rat Peripheral-type Benzodiazepine Receptor (PBR), Tspo (gene 24230) (P16257 whole entry, looked up): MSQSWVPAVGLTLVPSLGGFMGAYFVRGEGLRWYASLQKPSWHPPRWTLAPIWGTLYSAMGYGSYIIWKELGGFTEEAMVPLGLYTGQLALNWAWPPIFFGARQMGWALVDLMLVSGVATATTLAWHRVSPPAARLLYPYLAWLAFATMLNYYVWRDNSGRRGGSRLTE
Procedure, shortened: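 Radioligand displacement, rat kidney membrane prep, 1 h exposure, filter-based scintillation read; DMSO baseline, loss-of-signal scored. Primary screen at 25 uM in duplicate, actives followed up in concentration series.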

[3] = target: rat Thyrotropin Releasing Hormone Receptor (TRH), Trhr (gene 25570) (UniProt Q01717); assay: NVS_GPCR_rTRH: NovaScreen (NVS) G Protein-Coupled Receptor Assay for rat Thyrotropin Releasing Hormone Receptor (TRH) (AID 2283329);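 further: hit means lower bound tracer signal versus DMSO baseline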
Chain of rat Thyrotropin Releasing Hormone Receptor (TRH), Trhr (gene 25570) (Q01717 whole entry, looked up): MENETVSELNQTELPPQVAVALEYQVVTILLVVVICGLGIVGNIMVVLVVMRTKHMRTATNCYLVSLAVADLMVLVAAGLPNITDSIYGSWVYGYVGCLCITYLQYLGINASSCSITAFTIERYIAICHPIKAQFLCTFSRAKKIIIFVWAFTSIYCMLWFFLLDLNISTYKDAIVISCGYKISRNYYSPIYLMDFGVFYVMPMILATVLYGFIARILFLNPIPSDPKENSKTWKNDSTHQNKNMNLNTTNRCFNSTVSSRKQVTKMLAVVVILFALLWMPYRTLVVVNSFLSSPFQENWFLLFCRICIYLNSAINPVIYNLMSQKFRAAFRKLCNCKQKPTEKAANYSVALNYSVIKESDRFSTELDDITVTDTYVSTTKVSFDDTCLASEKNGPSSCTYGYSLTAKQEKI
Procedure, shortened: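 Cell-free radioligand binding on rat forebrain membranes; bound tracer measured by filter-based scintillation counting 4 hours after dosing. Loss of signal versus DMSO baseline indicates displacement; primary screen at 25 uM in duplicate, actives then run in concentration series.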

[4] = target: human Peripheral-type Benzodiazepine Receptor (PBR), TSPO (gene 706) (UniProt P30536); assay: NVS_MP_hPBR: NovaScreen (NVS) Membrane Protein Assay for human Peripheral-type Benzodiazepine Receptor (PBR) (AID 2283331);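 further: hits reduce radioligand binding relative to DMSO baseline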
Chain of human Peripheral-type Benzodiazepine Receptor (PBR), TSPO (gene 706) (P30536 whole entry, looked up): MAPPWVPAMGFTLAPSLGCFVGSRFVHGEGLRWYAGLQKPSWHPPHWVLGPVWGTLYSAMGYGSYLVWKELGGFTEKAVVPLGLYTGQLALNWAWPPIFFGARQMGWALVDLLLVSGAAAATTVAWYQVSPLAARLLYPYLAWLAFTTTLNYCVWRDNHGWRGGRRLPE
Procedure, shortened: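 Scintillation counts of filter-bound radioligand served as read-out after 1 h chemical dosing of human colonic membrane preparations. Activity was scored as signal loss against DMSO; initial duplicates at 25 uM, confirmatory concentration series afterward.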

[5] = target: Estrogen receptor (Homo sapiens) (UniProt P03372); assay: NVS_NR_hER: NovaScreen (NVS) Nuclear Receptor Binding Assay for human Estrogen Receptor (ER) (AID 2283348)
Chain of Estrogen receptor (Homo sapiens) (P03372 whole entry, looked up, the tested form may be a part): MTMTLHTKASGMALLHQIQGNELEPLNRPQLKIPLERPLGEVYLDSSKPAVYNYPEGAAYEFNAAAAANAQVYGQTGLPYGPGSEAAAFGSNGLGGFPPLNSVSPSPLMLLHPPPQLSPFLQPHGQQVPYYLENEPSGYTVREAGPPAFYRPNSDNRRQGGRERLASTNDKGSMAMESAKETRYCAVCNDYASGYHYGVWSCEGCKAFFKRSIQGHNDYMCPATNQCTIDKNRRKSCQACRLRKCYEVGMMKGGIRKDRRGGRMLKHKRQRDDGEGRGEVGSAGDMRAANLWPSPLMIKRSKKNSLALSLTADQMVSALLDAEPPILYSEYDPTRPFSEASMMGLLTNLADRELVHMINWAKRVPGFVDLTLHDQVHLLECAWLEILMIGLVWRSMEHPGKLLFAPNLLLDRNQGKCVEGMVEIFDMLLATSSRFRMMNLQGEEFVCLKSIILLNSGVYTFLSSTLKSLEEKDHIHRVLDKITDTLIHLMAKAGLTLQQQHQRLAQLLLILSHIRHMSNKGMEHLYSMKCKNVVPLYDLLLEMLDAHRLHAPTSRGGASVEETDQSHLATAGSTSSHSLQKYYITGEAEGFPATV
Procedure, shortened: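 Scintillation signal from bound radioligand was measured 18 hours after chemical addition to cell-free MCF7 protein extracts, with DMSO as baseline. Activity was scored as signal loss; compounds ran first at 25 uM in duplicate.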

[6] = target: Estrogen receptor (Homo sapiens) (UniProt P03372); assay: OT_ER_ERaERa_1440: Odyssey Thera (OT) 24-hour HEK293T Protein-Complementation Assay for Estrogen Receptor-alpha/-alpha Homodimer (AID 2283349);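 further: hits raise fluorescence above DMSO for agonists and antagonists alike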
Procedure, shortened: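 Protein-fragment complementation between two human ERα ligand-binding domains (aa 310-547) in stably transfected HEK293T cells was monitored after 24 h treatment, using fluorescence intensity relative to vehicle controls.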

[7] = target: bovine Estrogen Receptor (ER), ESR1 (gene 407238) (UniProt P49884); assay: NVS_NR_bER: NovaScreen (NVS) Nuclear Receptor Binding Assay for bovine Estrogen Receptor (ER) (AID 2283345);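 further: actives lower the bound radioligand count which means they displace the ER ligand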
Chain of bovine Estrogen Receptor (ER), ESR1 (gene 407238) (P49884 whole entry, looked up): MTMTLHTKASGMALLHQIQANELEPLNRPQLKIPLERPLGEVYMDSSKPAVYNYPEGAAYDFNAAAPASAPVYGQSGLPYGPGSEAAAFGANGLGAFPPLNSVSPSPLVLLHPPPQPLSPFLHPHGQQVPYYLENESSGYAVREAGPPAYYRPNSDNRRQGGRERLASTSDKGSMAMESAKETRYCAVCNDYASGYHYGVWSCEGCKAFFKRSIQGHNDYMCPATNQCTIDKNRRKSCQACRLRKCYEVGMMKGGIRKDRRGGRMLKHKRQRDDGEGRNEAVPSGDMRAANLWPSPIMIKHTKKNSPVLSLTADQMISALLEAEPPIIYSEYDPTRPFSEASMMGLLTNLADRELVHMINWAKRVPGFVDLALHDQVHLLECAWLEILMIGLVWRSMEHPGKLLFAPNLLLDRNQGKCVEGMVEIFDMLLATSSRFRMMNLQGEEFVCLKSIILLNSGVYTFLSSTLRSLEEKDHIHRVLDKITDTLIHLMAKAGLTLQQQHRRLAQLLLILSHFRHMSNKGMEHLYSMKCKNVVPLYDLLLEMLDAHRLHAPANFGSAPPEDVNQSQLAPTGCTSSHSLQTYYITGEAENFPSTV
Procedure, shortened: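 Cell-free radioligand binding with receptor from bovine uterine membranes, read by scintillation counting 18 h after dosing. Loss of specific binding was scored against DMSO; primary screen at 25 uM in duplicate, actives then run as concentration series.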

[8] = target: chimpanzee Androgen Receptor (AR), AR (gene 747460) (UniProt O97775); assay: NVS_NR_cAR: NovaScreen (NVS) Nuclear Receptor Binding Assay for chimpanzee Androgen Receptor (AR) (AID 2283346);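 further: radioligand displacement from AR measured by scintillation counting in a cell-free assay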
Chain of chimpanzee Androgen Receptor (AR), AR (gene 747460) (O97775 whole entry, looked up): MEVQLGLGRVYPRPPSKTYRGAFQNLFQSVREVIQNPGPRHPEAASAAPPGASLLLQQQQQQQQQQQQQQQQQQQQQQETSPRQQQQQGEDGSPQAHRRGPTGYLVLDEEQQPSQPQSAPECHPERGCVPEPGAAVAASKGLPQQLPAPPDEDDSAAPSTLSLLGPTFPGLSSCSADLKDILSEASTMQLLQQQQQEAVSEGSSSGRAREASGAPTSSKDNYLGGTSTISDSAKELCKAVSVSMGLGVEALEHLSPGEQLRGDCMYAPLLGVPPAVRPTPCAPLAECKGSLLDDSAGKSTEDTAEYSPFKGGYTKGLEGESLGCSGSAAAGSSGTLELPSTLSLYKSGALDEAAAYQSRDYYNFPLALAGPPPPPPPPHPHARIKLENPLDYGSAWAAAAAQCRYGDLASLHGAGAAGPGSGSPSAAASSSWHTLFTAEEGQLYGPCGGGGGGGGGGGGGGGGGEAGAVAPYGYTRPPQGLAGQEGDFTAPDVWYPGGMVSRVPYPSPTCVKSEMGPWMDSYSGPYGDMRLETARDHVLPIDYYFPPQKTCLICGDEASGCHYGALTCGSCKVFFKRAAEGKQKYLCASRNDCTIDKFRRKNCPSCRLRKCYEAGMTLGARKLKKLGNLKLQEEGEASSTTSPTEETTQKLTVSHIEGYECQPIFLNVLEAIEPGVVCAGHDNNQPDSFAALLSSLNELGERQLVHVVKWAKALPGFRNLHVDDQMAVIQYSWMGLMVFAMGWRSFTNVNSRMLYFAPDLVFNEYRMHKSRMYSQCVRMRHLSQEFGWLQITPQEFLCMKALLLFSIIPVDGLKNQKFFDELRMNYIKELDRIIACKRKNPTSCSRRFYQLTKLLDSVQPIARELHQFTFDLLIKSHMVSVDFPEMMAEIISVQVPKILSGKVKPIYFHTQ
Procedure, shortened: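 Cell-free competition binding with insect-cell (Sf9/Sf21) extracted chimpanzee AR; scintillation signal from lysate at 72 h. Screened in duplicate at 25 uM, then concentration-response for actives; fitting relative to DMSO.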

[9] = target: rat Glutamate, AMPA Site (AMPA), Gria1 (gene 50592) (UniProt P19490); assay: NVS_LGIC_rAMPA: NovaScreen (NVS) Ligand-Gated Ion Channel Assay for rat Glutamate, AMPA Site (AMPA) (AID 2283324)
Procedure, shortened: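 Rat forebrain membranes; radioligand binding read 1 h after dosing by filtration and scintillation counting. Duplicate single-point screen at 25 uM, then concentration-response to 50 uM for threshold hits (e.g. 30% inhibition); loss of signal vs DMSO.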

[10] = target: rat Neonicotinoid receptor (NNR), Chrna7 (gene 25302) (UniProt Q05941); assay: NVS_LGIC_rNNR_BungSens: NovaScreen (NVS) Ligand-Gated Ion Channel Assay for rat Neonicotinoid receptor (NNR) (AID 2283315)
Chain of rat Neonicotinoid receptor (NNR), Chrna7 (gene 25302) (Q05941 whole entry, looked up): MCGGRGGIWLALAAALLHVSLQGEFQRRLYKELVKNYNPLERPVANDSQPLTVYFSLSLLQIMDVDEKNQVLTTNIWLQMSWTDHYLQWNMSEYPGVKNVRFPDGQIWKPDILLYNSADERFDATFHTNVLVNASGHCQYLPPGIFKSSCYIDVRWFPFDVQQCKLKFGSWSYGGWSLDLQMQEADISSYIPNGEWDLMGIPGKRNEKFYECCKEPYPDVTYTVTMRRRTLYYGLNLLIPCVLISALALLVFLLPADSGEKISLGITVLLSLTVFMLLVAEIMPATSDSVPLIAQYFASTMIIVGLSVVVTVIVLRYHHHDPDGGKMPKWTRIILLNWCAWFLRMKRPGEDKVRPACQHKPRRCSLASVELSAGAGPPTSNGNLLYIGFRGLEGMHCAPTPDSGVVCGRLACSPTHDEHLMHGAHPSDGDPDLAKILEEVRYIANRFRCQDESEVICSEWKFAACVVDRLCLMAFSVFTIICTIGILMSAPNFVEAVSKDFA
Procedure, shortened: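 Radioligand displacement binding on rat cortical membranes, 2.5 h incubation, filtration and scintillation counting. Loss of specific binding fitted relative to DMSO.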

[11] = target: rat Glutamate, NMDA Agonist Site (GluNMDA), Grin1 (gene 24408) (UniProt P35439); assay: NVS_LGIC_rGluNMDA_Agonist: NovaScreen (NVS) Ligand-Gated Ion Channel Assay for rat Glutamate, NMDA Agonist Site (GluNMDA) (AID 2283327)
Procedure, shortened: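 Rat forebrain membranes, radioligand binding in the agonist-site protocol; 1 h after dosing; filter-based scintillation counting. Single-concentration duplicate screen at 25 uM, then concentration-response up to 50 uM for actives; gain-of-signal vs DMSO.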

NCBI gene 100848466 = assay: NVS_NR_bPR: NovaScreen (NVS) Nuclear Receptor Binding Assay for bovine Progextron Receptor (PR) (AID 2283343);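 further: actives lower bound radioligand signal below DMSO meaning displacement of the label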
Procedure, shortened: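 Membranes from bovine uterus; radiolabelled ligand plus test chemical; 18 h; scintillation read-out. Activity = signal loss vs DMSO. Primary: 25 uM, duplicate; secondary: concentration series.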

[12] = target: human Constitutive Androstane Receptor (CAR), NR1I3 (gene 9970) (UniProt Q14994); assay: NVS_NR_hCAR_Antagonist: NovaScreen (NVS) Nuclear Receptor Binding Assay for human Constitutive Androstane Receptor Antagonism (CAR) (AID 2283344)
Chain of human Constitutive Androstane Receptor (CAR), NR1I3 (gene 9970) (Q14994 whole entry, looked up): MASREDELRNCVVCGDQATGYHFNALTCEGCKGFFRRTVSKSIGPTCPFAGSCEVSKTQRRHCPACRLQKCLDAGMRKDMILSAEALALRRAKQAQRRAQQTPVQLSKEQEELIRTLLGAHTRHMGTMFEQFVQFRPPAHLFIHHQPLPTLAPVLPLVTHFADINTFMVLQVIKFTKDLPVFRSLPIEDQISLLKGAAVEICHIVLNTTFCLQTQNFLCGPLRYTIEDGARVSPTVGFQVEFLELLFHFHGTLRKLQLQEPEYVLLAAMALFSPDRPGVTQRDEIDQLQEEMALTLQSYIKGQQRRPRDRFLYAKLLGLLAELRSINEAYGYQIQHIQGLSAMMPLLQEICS
Procedure, shortened: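 Cell-free TR-FRET binding read 1 h after dosing, antagonist mode; loss of signal versus DMSO baseline. Primary screen in duplicate at a single 25 uM; actives retested in concentration series.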

[13] = target: rat Gamma-Aminobutyric Acid Type A Receptor, Non-Selective (GABAR-NonSelective), Gabra1 (gene 29705) (UniProt P62813); assay: NVS_LGIC_rGABAR_NonSelective: NovaScreen (NVS) Ligand-Gated Ion Channel Assay for rat Gamma-Aminobutyric Acid Type A Receptor, Non-Selective (GABAR-NonSelective) (AID 2283326)
Chain of rat Gamma-Aminobutyric Acid Type A Receptor, Non-Selective (GABAR-NonSelective), Gabra1 (gene 29705) (P62813 whole entry, looked up): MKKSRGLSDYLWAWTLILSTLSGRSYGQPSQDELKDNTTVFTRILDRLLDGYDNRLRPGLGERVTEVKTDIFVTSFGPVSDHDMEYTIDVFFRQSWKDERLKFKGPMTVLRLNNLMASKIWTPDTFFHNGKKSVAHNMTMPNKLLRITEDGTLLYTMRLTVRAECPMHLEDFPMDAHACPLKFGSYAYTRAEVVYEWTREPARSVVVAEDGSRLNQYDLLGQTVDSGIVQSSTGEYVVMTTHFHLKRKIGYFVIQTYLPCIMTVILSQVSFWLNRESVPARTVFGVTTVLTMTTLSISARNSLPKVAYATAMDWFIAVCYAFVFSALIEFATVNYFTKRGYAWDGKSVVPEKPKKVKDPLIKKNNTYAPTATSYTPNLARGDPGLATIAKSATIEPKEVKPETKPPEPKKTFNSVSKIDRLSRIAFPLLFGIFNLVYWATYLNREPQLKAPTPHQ
Procedure, shortened: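 Radioligand displacement on rat whole-brain extract, 1 h, filter scintillation readout; signal loss fitted versus DMSO. Primary screen in duplicate at 25 uM; hits (e.g. ≥30% inhibition) retested in concentration-response up to 50 uM.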

[14] = target: Voltage-dependent N-type calcium channel subunit alpha-1B (Rattus norvegicus) (UniProt Q02294); assay: NVS_IC_rCaChN: NovaScreen (NVS) Ion Channel Assay for rat Calcium Channel, Type N (CaChN) (AID 2283317)
[15] = target: Bile acid receptor (Homo sapiens) (UniProt Q96RI1); assay: NVS_NR_hFXR_Antagonist: NovaScreen (NVS) Nuclear Receptor Binding Assay for human Farnesoid X Receptor Antagonism (FXR) (AID 2283350)
Chain of Bile acid receptor (Homo sapiens) (Q96RI1 whole entry, looked up): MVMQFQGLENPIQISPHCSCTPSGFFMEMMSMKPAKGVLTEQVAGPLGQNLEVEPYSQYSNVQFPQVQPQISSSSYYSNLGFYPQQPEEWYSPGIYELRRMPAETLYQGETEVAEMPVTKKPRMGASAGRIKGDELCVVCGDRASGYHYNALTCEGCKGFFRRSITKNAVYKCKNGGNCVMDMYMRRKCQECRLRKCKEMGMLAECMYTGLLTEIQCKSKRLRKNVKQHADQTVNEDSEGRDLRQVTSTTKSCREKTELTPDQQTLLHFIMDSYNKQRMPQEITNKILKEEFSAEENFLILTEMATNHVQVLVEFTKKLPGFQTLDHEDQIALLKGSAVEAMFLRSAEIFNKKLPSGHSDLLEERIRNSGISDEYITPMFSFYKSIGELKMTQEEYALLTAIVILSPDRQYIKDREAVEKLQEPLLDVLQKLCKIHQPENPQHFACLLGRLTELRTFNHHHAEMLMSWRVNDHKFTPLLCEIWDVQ
Procedure, shortened: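 Cell-free TR-FRET ligand-binding read-out on human FXR (NR1H4) in antagonist mode, measured 1 h after dosing. Primary screen in duplicate at 25 uM, actives retested in concentration series; signal loss scored versus DMSO.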

[16] = NVS_IC_rCaDHPRCh_L: NovaScreen (NVS) Ion Channel Assay for rat Calcium Channel, Type L, Dihydropyridine Site (CaDHPRCh_L) (AID 2283320)
Procedure, shortened: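 Radioligand binding to dihydropyridine site on rat cortical membranes, filter-based scintillation counting, 1 h after dosing. Screened in duplicate at 25 uM; actives rerun in concentration-response up to 50 uM. Loss of signal versus DMSO baseline.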

[17] = target: human Constitutive Androstane Receptor (CAR), NR1I3 (gene 9970) (UniProt Q14994); assay: NVS_NR_hCAR_Agonist: NovaScreen (NVS) Nuclear Receptor Binding Assay for human Constitutive Androstane Receptor Agonism (CAR) (AID 2283328)
Procedure, shortened: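 Cell-free TR-FRET binding readout with extracted human CAR protein, read 1 h after dosing. Gain of signal fitted against DMSO baseline. Single-concentration duplicates at 25 uM, then concentration-response up to 50 uM for actives.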

## CC(C)(COCC1CO1)COCC1CO1 (centres undefined)
[1]
  AC50: 2.05 µM (active)
[2]
  outcome: inactive

## CC(C)N(C(=O)CCl)c1ccccc1
[3]
  outcome: inactive
[4]
  AC50: 7.59 µM (active) and 7.28 µM (active)
[2]
  AC50: 3.16 µM (active) and 407 nM (active)
[5]
  outcome: inactive
[6]
  outcome: inactive

## O=c1[nH]c(=O)n(Cl)c(=O)n1Cl
[3]
  outcome: inactive

## O=[N+]([O-])c1ccc(Cl)c([N+](=O)[O-])c1
[3]
  outcome: inactive
[7]
  outcome: inactive
[8]
  AC50: 11.9 µM (active)
[5]
  outcome: inactive

## CN(C)C(=S)S
[9]
  outcome: inactive

## COc1nn(C(=O)NS(=O)(=O)c2ccccc2OC(F)(F)F)c(=O)n1C
[3]
  outcome: inactive

## O=S1(=O)OC(c2cc(Br)c(O)c(Br)c2)(c2cc(Br)c(O)c(Br)c2)c2ccccc21
[3]
  outcome: inactive
[4]
  AC50: 5.29 µM (active)
[8]
  AC50: 18.1 µM (active)
[5]
  outcome: inactive
[6]
  outcome: inactive

## CC(O)(CS(=O)(=O)c1ccc(F)cc1)C(=O)Nc1ccc(C#N)c(C(F)(F)F)c1 (centres undefined)
[3]
  outcome: inactive
[7]
  outcome: inactive
[6]
  outcome: inactive

## C[N+](C)(C)Cc1ccccc1
[10]
  AC50: 25 µM (active)
  outcome: inactive

## CCCCCCCCCCCCc1cccc(S(=O)(=O)O)c1
[11]
  outcome: inactive
[2]
  AC50: 12.4 µM (active)
NCBI gene 100848466
  AC50: 19.5 µM (active)
[12]
  AC50: 17.9 µM (active)

## O=C1C[C@@H]2OCC=C3CN4CC[C@]56c7ccccc7N1[C@H]5[C@H]2[C@H]3C[C@H]46
[10]
  outcome: inactive

## CCOCn1c(-c2ccc(Cl)cc2)c(C#N)c(Br)c1C(F)(F)F
[3]
  outcome: inactive
[4]
  AC50: 0.368 µM (active)
[7]
  outcome: inactive
[5]
  outcome: inactive
[6]
  AC50: 12.4 µM (active)

## CCCCCCCCCCCCN(C)C
[1]
  outcome: inactive
[6]
  outcome: inactive

## Oc1cc(Cl)c(Cl)cc1Cl
[13]
  outcome: inactive
[8]
  outcome: inactive

## O=c1nc(O)n(Cl)c(=O)n1Cl
[3]
  outcome: inactive

## CNC(=O)O/N=C/C(C)(C)S(C)(=O)=O
[3]
  outcome: inactive
[6]
  outcome: inactive

## O=C(O)C1(c2ccc3c(c2)OC[C@H](Cc2ccc(-c4ccccc4)cc2)[C@H]3O)CCCC1
[14]
  outcome: inactive
[15]
  outcome: inactive

## CC(=Cc1ccccc1)[N+](=O)[O-]
[3]
  outcome: inactive
[5]
  outcome: inactive
[6]
  outcome: inactive

## OC(Cc1ccccc1Cl)(Cn1cncn1)C1(Cl)CC1 (centres undefined)
[1]
  AC50: 6.73 µM (active)
[8]
  outcome: inactive

## CCCCCCCCCCBr
[1]
  outcome: inactive

## CCOP(=O)(OCC)SCCSCC
[1]
  outcome: inactive

## NC(=O)CCl
[1]
  AC50: 42.5 µM (active)

## CN(N=O)C(N)=O
[3]
  outcome: inactive

## O=C(CBr)c1ccc(O)cc1
[3]
  outcome: inactive

## COc1ccccc1N
[3]
  outcome: inactive

## Brc1c(Br)c(Br)c(Oc2c(Br)c(Br)c(Br)c(Br)c2Br)c(Br)c1Br
[1]
  outcome: inactive

## CCC[CH2][Sn]([Cl])([Cl])[CH2]CCC
[3]
  outcome: inactive
[8]
  AC50: 19.6 µM (active)
[5]
  outcome: inactive
[6]
  outcome: inactive

## Clc1cccc(Cl)c1
[16]
  outcome: inactive
[4]
  outcome: inactive
[12]
  outcome: inactive

## N#CCCC(Br)(C#N)CBr (centres undefined)
[3]
  outcome: inactive

## O=C(N[C@H]1CN2CCC1CC2)c1ccc2c(c1)OCCO2
[17]
  outcome: inactive
